Measured values published in PubChem BioAssay AID1159580 (chemical genetic matrix, 2015).
In all, about 5,500 compounds went through this assay and about 2,000 (36%) were called active. Inconclusive results (about 18%) are left out. Rule as the data show it: active = normalized growth mostly below about 0.91 (no sharp cut-off); inconclusive = no clear call, values can overlap the other calls; inactive = mostly above about 0.92. The list shows a part of the results.

Test: chemical genetic growth profiling, strain panel (AID 1159580);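 also: tested at 20 µM; growth read once vehicle control cultures reached saturation at 30 °C; 1 = growth at the plate median or of vehicle wells; lower values mean less growth of the strain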
Conditions: S. cerevisiae deletion strains, growth OD

Measured: normalized growth

COc1c2c(nc3ccccc13)OC(C(C)(O)CO)C2 (stereo not given)
inactive: locus YAL040C, strain CLN3, stronger effect = lower value 1.01 | locus YCL061C, strain MRC1 (second series), stronger effect = lower value 1.01 | locus YDR363W, strain ESC2, stronger effect = lower value 0.993 | locus YER002W, strain NOP16, stronger effect = lower value 1.01 | locus YJR075W, strain HOC1, stronger effect = lower value 0.994 | locus YMR263W, strain SAP30, stronger effect = lower value 0.998 | locus YMR307W, strain GAS1, stronger effect = lower value 1.01 | locus YNL128W, strain TEP1, stronger effect = lower value 1.02 | locus YNL153C, strain GIM3, stronger effect = lower value 1.04 | locus YNL175C, strain NOP13, stronger effect = lower value 1.01 | locus YNL197C, strain WHI3, stronger effect = lower value 1.01 | locus YNL224C, strain SQS1, stronger effect = lower value 1.01 | locus YOR083W, strain WHI5 (second series), stronger effect = lower value 1 | locus YPL055C, strain LGE1, stronger effect = lower value 0.99 | locus YPL241C, strain CIN2, stronger effect = lower value 1
